# High-throughput results: PubChem BioAssay, National Center for Advancing Translational Sciences (NCATS)
# Most compounds without a hit are left out; they make up all but 11% or so of the library.
# Pf growth 48h: Primary qHTS for delayed death inhibitors of the malarial parasite plastid, 48 hour incubation; AID 504832, 2011; Potency, µM (titrated, usually from 28.7 µM), for the others: at the top dose activity change, negative = inhibition, most hits filed as inhibitors; 5.9% of 310,000 active; P. falciparum luciferase growth in erythrocytes, 48 h; note: % is set by controls: 0 for no effect and ±100 for the full control effect
#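 Luminescence readout; reporter = integrated firefly luciferase in P. falciparum. RBC culture at 2% hematocrit, 0.1% parasitemia final, 37 C/5% CO2; decreased signal taken as growth inhibition.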
# AMA1-RON2 inh: qHTS for Inhibitors of AMA1-RON; Towards Development of Antimalarial Drug Lead: Primary Screen. AlphaScreen AMA1-biotinylated RON2 peptide binding. Potency, µM (top dose mostly 58.2 µM), for inactives: top-dose activity change, negative = inhibition, usual class: inhibitors. 0.2% of 360,000 active;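 note: 0% = vehicle wells and -100% = peptide control; nearly all actives have a fitted effect of over 45% in size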
#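 AMA1 (3D7) with his tag at 25 nM final met compounds first, then biotinylated RON2 peptide at 25 nM; detection used donor plus acceptor beads, 10 µg/mL apiece, read by AlphaScreen after 30 min at room temperature.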
# Pf growth 96h: Primary qHTS for delayed death inhibitors of the malarial parasite plastid, 96 hour incubation | P. falciparum luciferase reporter growth, 96 h | Potency, µM (doses to about 28.7 µM), for the others: at the top dose activity change, negative = inhibition, actives largely listed as inhibitors | 6.9% of 320,000 active | AID 504834, 2011; note: % is set by controls: 0 for no effect and ±100 for the full control effect
#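 Compounds incubated with erythrocytes infected by luciferase-expressing P. falciparum (2% hematocrit, 0.05% parasitemia final) for 96 hours, 37 C in 5% CO2. Growth inhibition scored as decreased luciferase luminescence.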
# NS1 function inh: qHTS Assay for Inhibitors of Influenza NS1 Protein Function. Potency, µM (titrated, usually from 46.1 µM), without a hit: at the highest dose activity, positive = more growth. 0.4% of 270,000 active; calls by dose curve; note: actives are rising curves; nearly all actives have a fitted effect of over 50% in size
#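 Recovery from NS1-induced slow growth read by OD600 in budding yeast switched to galactose assay medium (pH 6.0, -URA) at 1:100 dilution. Compound 23 nl per well; the matching strain lacking NS1 serves as control.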
# Sm TGR block: qHTS Assay for the Inhibitors of Schistosoma Mansoni Peroxiredoxins | 3% of 360,000 active | Schistosoma mansoni thioredoxin glutathione reductase (TGR), Q962Y6 | Potency, µM (doses to about 114 µM), for the others: top-dose activity change, negative = inhibition, usual class: inhibitors | purified TGR, DTNB reduction, TNB absorbance 405 nm; note: % is set by controls: 0 for no effect and ±100 for the full control effect; nearly all actives have a fitted effect of over 60% in size
#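 Kinetic colorimetric format: TGR-catalysed, NADPH-driven DTNB reduction monitored via TNB absorbance. Enzyme dispensed at 20 nM; compound exposure 15 min at room temperature before reaction start.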
# Numbers without * were called inactive; ? = inconclusive; . = not tested or not shown. Unless noted, calls come from the whole dose curve; as a rule, active = well fitted curve in the direction sought with a large enough effect; inconclusive = small, poorly fitted or top-dose-only effect, or another doubt; inactive = no such curve, though single readings can be large; an effect the other way counts as inactive or inconclusive. Potency is the fitted concentration of half-maximal effect.
SMILES,Pf growth 48h,AMA1-RON2 inh,Pf growth 96h,NS1 function inh,Sm TGR block
CCOC(=O)c1sc(NC(=O)CNCc2ccccn2)c(C(=O)OCC)c1C,1µM*,45%,0.41µM*,2%,-16%
Cc1ccc(S(=O)(=O)N(C(=O)c2ccncc2)c2ccc(OC(=O)c3ccncc3)c3ccccc23)cc1,10µM*,?,9.3µM*,-21%,20µM*
Cc1ccc(C(=O)Nc2ccccc2-c2ccccc2)cc1[N+](=O)[O-],7%,-6%,23%,0%,6%
O=C(NC1CCCCC1)c1ccc2c(c1)sc1nc(-c3ccccc3)cn12,.,.,.,.,12%
Cn1c(CO)cnc1-c1ccccc1,33%,0%,103%,9%,1%
CCOC(=O)CNC(=O)c1c(C)nn(C)c1Cl,?,13%,36%,.,4%
O=C(Nc1ccc(F)cc1)c1cccnc1,32%,-3%,125%,-8%,1%
O=C(CN1C(=O)c2ccccc2C1=O)Nc1sc2c(c1C(=O)NCc1ccco1)CCCC2,61%,5%,25%,9%,-20%
O=C(Cc1ccccc1)NC1CC(=O)N(c2ccccc2)C1 (stereo not given),.,.,.,.,-2%
O=C(CSc1nc2ccccc2s1)N1CCCCC1,129%,4%,.,-8%,-2%
O=C(CNC(=O)c1ccco1)Nc1ccc(N2CCCCCC2)cc1,12%,-22%,57%,.,-17%
Cc1ccc(CN2CCC(n3nccc3NC(=O)c3ccccc3C)CC2)o1,-19%,-5%,2.1µM*,9%,-12%
Cc1ccc(NC(=O)c2ccc(NC(=O)N3CCSc4ncccc43)cc2)c(Cl)c1,.,.,.,.,1%
COc1ccc(OC)c(N/C(=N/c2nc(C)cc(C)n2)NC(C)=O)c1,11%,0%,11%,3%,3%
NC(N)=Nc1ccc(N=C(N)N)cc1,?,-1%,8.3µM*,4%,1%
O=C1CCN(Cc2nnnn2CC2CCCO2)c2ccccc2N1 (stereo not given),20%,-2%,15µM*,7%,-10%
O=C1NC(=O)N(c2ccccc2)C(=O)/C1=C\c1ccc2c3c(cccc13)CC2,2%,.,34%,9%,25µM*
C=CCOc1c(Br)cc(CNc2ccc3[nH]c(=O)[nH]c3c2)cc1OCC,2%,-14%,10µM*,6%,-13%
CCOC(=O)c1ccc(NC(=O)c2cccc(S(=O)(=O)N3CCN(C(C)=O)CC3)c2)cc1,?,-1%,9.3µM*,-1%,4%
OC(CN1CCN(c2ccccc2)CC1)Cn1c2ccccc2c2ccccc21 (stereo not given),.,-6%,-28%,2%,-2%
Cc1ccc(C2=NN(C(=O)CCl)C(c3cccs3)C2)o1 (stereo not given),3.7µM*,0%,2.1µM*,-26%,3.2µM*
Cc1cc(/C=C(\C#N)C(=O)Nc2ccccc2)c(C)n1-c1ccc2c(c1)OCO2,12µM*,-2%,?,17%,5%
Oc1c(Cl)cc(Cl)cc1C=Nc1ccccc1N1CCCC1,?,.,?,-36%,16µM*
CCOC(=O)C1(Cc2cccc(F)c2)CCN(Cc2cnc(C)s2)CC1,?,-10%,2.3µM*,0%,17%
O=C(C1CC1)N1CCC(c2nc(-c3ccc(S(=O)(=O)N4CCCC4)cc3)no2)CC1,.,-1%,?,-2%,-28%
SMILES,Pf growth 48h,AMA1-RON2 inh,Pf growth 96h,NS1 function inh,Sm TGR block
CCOC(=O)c1cnc2ccc(OCC)cc2c1NCc1ccccc1,12µM*,12%,?,-102%,-17%
CCCCCCNC(=O)c1cn(CC)c2cc(N3CCN(C)CC3)c(F)cc2c1=O,4.7µM*,-9%,2.6µM*,5%,13%
CCC(C)n1cnc2c(c1=O)c1nc3ccccc3nc1n2-c1ccc2c(c1)OCCO2 (stereo not given),14%,-9%,13µM*,-44%,0%
CC1(C)CC(=O)C=C(Nc2ccc([N+](=O)[O-])cc2)C1,4%,9%,-3%,16%,7%
Cc1cc(NC(=O)c2cc(C3CC3)on2)n(-c2ccccc2)n1,13%,8%,2.6µM*,-22%,-9%
CCn1c(Cl)c(C=O)s/c1=N\S(=O)(=O)c1ccccc1,?,-3%,?,-31%,0.32µM*
Cc1noc(C)c1NC(=O)N(C)C[C@@H]1Oc2ncc(Br)cc2C(=O)N([C@H](C)CO)C[C@@H]1C,.,0%,.,.,.
CN1CCN(S(=O)(=O)c2cccc(C(=O)Nc3sccc3C(N)=O)c2)CC1,13µM*,-9%,?,.,-22%
COc1cccc(-n2c(=O)c3c4c(sc3n(Cc3ccccc3C#N)c2=O)CCCC4)c1,.,.,.,.,10%
O=C(CCCN1C(=O)c2cccc3cccc(c23)C1=O)NC1CCS(=O)(=O)C1 (stereo not given),?,-1%,12µM*,-12%,20%
CCOC(=O)CSc1nc2sc3c(c2c(=O)n1-c1ccc(OC)cc1)CCN(C)C3,1.9µM*,-6%,1.5µM*,7%,-17%
COc1ccccc1NS(=O)(=O)c1ccc(NC(=O)CCNC(=O)c2ccco2)cc1,?,4%,8.3µM*,0%,-15%
Cc1cc(C)cc(Nc2nc3ccccc3c(=O)[nH]2)c1,?,7%,?,.,-1%
COc1cc(OC)c(OC)cc1/C=N/Nc1nc2ccccc2[nH]1,1µM*,52%,1.9µM*,-4%,12%
CC(C)C[C@H](NC(=O)c1nc[nH]c1C(=O)NCc1ccccc1)C(=O)OCc1ccccc1,?,92%,-25%,?,-11%
Cc1ccc(N(C(=O)CCC(=O)Nc2cc(C)on2)C(C(=O)NC2CCCC2)c2cccs2)cc1 (stereo not given),12µM*,12%,.,3%,-1%
Clc1ccc(Nc2nc(N3CCOCC3)nc(N3CCOCC3)n2)cc1Cl,?,-11%,13µM*,18%,-4%
Cc1nc(NC(=O)CC(C)C)sc1-c1csc(Nc2ccc(Cl)cc2)n1,10µM*,22%,4.7µM*,23%,0%
CS(=O)(=O)c1ccc(C(=O)Nc2ccc(S(=O)(=O)N3CCCCC3)cc2)cc1,?,11%,?,.,-1%
Cc1ccccc1N1CCN(CCC(=O)Nc2ccc(F)cc2)CC1,19%,3%,127%,-5%,40µM*
NC(N)=NCC1COc2ccccc2O1 (stereo not given),?,.,2.1µM*,.,.
CCCCOc1ccc(C(=O)Nc2cccc(-n3cnnn3)c2)cc1OC,?,-9%,9.3µM*,15%,1%
